This passage reports sensor-assay potency score (higher = more potent) results from the OligoGym collection.
Further: reference of the scale not given here.

The first assay deals with ANAPC5. Nature of the assay: pooled miR-30 sensor sort-seq; sequence = guide strand. Particulars: shRNA.
Consider TACACTTGTTTTGTGAACCTCT, for which the sensor-assay potency score (higher = more potent) amounted to 0.756.
Same read-out and setting: as for TTTGACAGTGTAATATCTGGGC, the figure is 0.588.
On the same count and under the same terms, next, ATAGCTATCGGATCTCTTCTGC: 0.457; TTTGATTCTGATCTGCACTGAA: 0.516.

In a further assay the target is ANGPTL1. Described as above. Particulars: shRNA.
Regarding TTGATTGCTAAGCATATAGATA, the sensor-assay potency score (higher = more potent) is -1.25.
Same read-out and setting: as for TAAATTGTTAAGTATCTTGAAC, the figure is -0.687.
TTAAATCTCTGGGATAACCTGG registered a sensor-assay potency score (higher = more potent) of -0.522.
The same measure, in the same setting: as for TAATTTTGAATTGTCCACCTCT, the figure is 0.889.
On the same count and under the same terms, next, TTGCAGAACATCTATCTCCCGC: 0.289; TAGACTTTTTTATCACTCCAGT: -0.73; TCCATCTACATCCACCACCAGT: -1.83.
As to TTTTGCTTGCTGACAGTCTTTG, the sensor-assay potency score (higher = more potent) is -0.992.
Same read-out and setting: next, ATAACTTGTAATTATCTTGATT: -0.722; TTTAATGGTACTTGCATCTTGC: 0.613.
Still for that read-out and setting: next, TATAGAGTTGAGTAACACGAGA: -1.16.

Another assay addresses ANGPTL3. Described as above. Conditions: shRNA.
In the case of TTACATCGTCTAACATAGCAAA, the sensor-assay potency score (higher = more potent) was -1.16.
The same measure, in the same setting: next, TTTATATGTAGTTCTTCTCAGT: -0.38.
On the same count and under the same terms, next, TTAATGTCCATGGACTACCTGA: -0.665; TATAACATCACAGTAGACATGA: 0.929; TAATGTTTGTTGTCTTTCCAGT: -0.418.
Same read-out and setting: as for TAGAATTTTTTCTTCTAGGAGG, the figure is -0.766; as for TCGTCTAACATAGCAAATCTTG, -1.34.
TTGACTTGTAGTTTATATGTAG displayed a sensor-assay potency score (higher = more potent) of 0.386.
On the same count and under the same terms, next, TTCTTTTATTTGACTATGCTGT: -0.537.
Still for that read-out and setting: as for TTTGTGATCCATCTATTCGATG, the figure is -1.29; as for TTGAATACTAGTCCTTCTGAGC, -0.706; as for TTATAGAGTATAACCTTCCATT, -0.924.

A further assay has as its target ANG. Described as above. Particulars: shRNA.
TGTACCTGGAGTTATCCTGAGC gave a sensor-assay potency score (higher = more potent) of -1.14.
Still for that read-out and setting: as for TTATCCTGAGCCAGGGTCGGTG, the figure is -1.46.
The same measure, in the same setting: next, TTTCTCTGTGAGGGTTTCCATT: -0.964.
As to AAGACTTGCTTATTCTTAGGTT, the sensor-assay potency score (higher = more potent) is 0.22.
On the same count and under the same terms, as for TTAGGTTTTCTCTGTGAGGGTT, the figure is 0.674; as for TTGTTTTCACAGATGGCCTTGA, 0.228; as for TTCTTAGGTTTTCTCTGTGAGG, -0.88.
On the same count and under the same terms, as for TCTGTGAGGGTTTCCATTCTTG, the figure is -0.487; as for TGCTTTCACAGTATCTGTCATC, -1.22.
The same measure, in the same setting: next, TCACAAGCAACAACAACGTTTC: -0.587.
In turn, TGGTTTGGCATCATAGTGCTGG gave a sensor-assay potency score (higher = more potent) of -0.375.
On to TTGATGTCTTTGCAGGGTGAGG, for which the sensor-assay potency score (higher = more potent) was -1.52.
On the same count and under the same terms, as for TTCACAAGCAACAACAACGTTT, the figure is -0.418.
